Assay results as given in PubChem BioAssay AID1345085 (National Center for Advancing Translational Sciences (NCATS), 2018).
Records with an inconclusive call do not appear. Active and inactive are the calls of the source. Calls follow the shape of the dose curve; as a rule, active = well fitted cell-killing curve with a large enough effect; inconclusive = small, poorly fitted or top-dose-only effect, or effect the other way; inactive = no such curve, though single readings can be large or run the other way.

System: JEG-3
Experiment: Confirmatory qHTS for gynecologic anti-cancer compounds from libraries of approved drugs and bioactive compounds; also: nearly all actives have a fitted effect of over 55% in size
Settings: gynecologic cancer cell panel viability, ATPlite luminescence, 48 h; series mostly up to 57.6 µM; activity change, negative = viability loss: at the top concentration
Method in brief: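 1,000 cells/well; 16 h pre-incubation 37 C, 5% CO2; pin-transferred cpd in DMSO, 11 conc (1:3), 57.5 uM–0.977 nM; 48 h; ATPlite, 15 min RT; luminescence → IC50.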
% is scaled to controls: 0 for no effect and ±100 for the full control effect; potency is read from the fitted curve at half-maximal effect.

Row | SMILES | Potency | activity change, negative = viability loss
1 | CC(C)n1nc(-c2cc3cc(O)ccc3[nH]2)c2c(N)ncnc21 | 17.2 µM (active) | –
2 | CCN(CC)CCNC(=O)c1c(C)[nH]c(/C=C2\C(=O)Nc3ccc(F)cc32)c1C | 25.1 µM (active) | –
3 | CC[C@@]1(O)C(=O)OCc2c1cc1n(c2=O)Cc2c-1nc1ccccc1c2/C=N/OC(C)(C)C | 0.0217 µM (active) | –
4 | Cc1ccc(C(N)=O)cc1Nc1nccc(-c2cn(C(C)C)c3cnccc23)n1 | 7.69 µM (active) | –
5 | COc1cc2c(Nc3ccc(NC(=O)c4ccccc4)cc3)ncnc2cc1OCCCN1CCOCC1 | 27.3 µM (active) | –
6 | CCCCc1nc2cc(/C=C/C(=O)NO)ccc2n1CCN(CC)CC | 1.53 µM (active) | –
7 | O=c1cc(CN2CCOCC2)occ1OCCCCCSc1ccnc2cc(C(F)(F)F)ccc12 | 8.63 µM (active) | –
8 | CCCCN(CCCC)C(=O)CN1C[C@H](c2ccc3c(c2)OCO3)[C@@H](C(=O)O)[C@@H]1c1ccc(OC)cc1 | – | 3.29% (inactive)
9 | CN[C@@H](C)C(=O)N[C@H]1CN(C(=O)CC(C)C)CC[C@H]2CC[C@@H](C(=O)NC(c3ccccc3)c3ccccc3)N2C1=O | – | 14.6% (inactive)
10 | Cc1cnc(Nc2ccc(CN3CCOCC3)cc2)nc1Nc1cccc(S(=O)(=O)NC(C)(C)C)c1 | 9.68 µM (active) | –
11 | CNc1nc(Nc2ccc(C(=O)N3CCOCC3)cc2OC)ncc1Cl | – | 0.899% (inactive)
12 | Cc1cnc(CNC(=O)c2c(=O)c3ccc(N4CCCN(C)CC4)nc3n3c2sc2ccccc23)cn1 | – | -17.5% [at 10.6 µM] (inactive)
13 | Cc1ccccc1C(OCCN(C)C)c1ccccc1 (centres undefined) | – | 0.4% (inactive)
14 | COc1ccc(-c2ccc3c(N4CCOCC4C)nc(N4CCOCC4C)nc3n2)cc1CO (centres undefined) | – | -1.03% (inactive)
